The campaign covered roughly 5,500 compounds. About 2,000 (36%) were called active. About 18% were inconclusive and are not listed. Cut-off read from the data, not from the text of the source: active = normalized growth mostly below about 0.91 (no sharp cut-off); inconclusive = no clear call, values can overlap the other calls; inactive = mostly above about 0.92. The list shows a part of the results. Where a SMILES comes first, the peptide text is derived from it.
Test: chemical genetic growth profiling, strain panel (AID 1159580);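 note: tested at 20 µM; growth read once vehicle control cultures reached saturation at 30 °C; 1 = growth at the plate median or of vehicle wells; lower values mean less growth of the strain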
Details: growth OD

Measured: normalized growth

CC(=O)N[C@@H](CC(=O)O)C(=O)N[C@@H](CCC(=O)O)C(=O)O (Ac-Asp-Glu-OH)
inactive: S. cerevisiae deletion strains, locus YJR075W, strain HOC1, stronger effect = lower value 1.01 | S. cerevisiae deletion strains, locus YKL009W, strain mrt4, stronger effect = lower value 0.987 | S. cerevisiae deletion strains, locus YKL068W, stronger effect = lower value 0.997 | S. cerevisiae deletion strains, locus YKL085W, strain MDH1 (second series), stronger effect = lower value 0.985 | S. cerevisiae deletion strains, locus YKL085W, strain MDH1, stronger effect = lower value 0.985 | S. cerevisiae deletion strains, locus YKL160W, strain elf1, stronger effect = lower value 1.01 | S. cerevisiae deletion strains, locus YKL190W, strain CNB1, stronger effect = lower value 1.02 | S. cerevisiae deletion strains, locus YKR001C, strain vps1, stronger effect = lower value 0.989 | S. cerevisiae deletion strains, locus YKR026C, strain gcn3, stronger effect = lower value 1 | S. cerevisiae deletion strains, locus YKR091W, strain srl3, stronger effect = lower value 0.996 | S. cerevisiae deletion strains, locus YLL001W, strain dnm1, stronger effect = lower value 0.994 | S. cerevisiae deletion strains, locus YLL026W, stronger effect = lower value 1 | S. cerevisiae deletion strains, locus YLL041C, strain sdh2, stronger effect = lower value 1 | S. cerevisiae deletion strains, locus YLR027C, strain aat2, stronger effect = lower value 1.01 | S. cerevisiae deletion strains, locus YLR039C, strain RIC1, stronger effect = lower value 1.04 | S. cerevisiae deletion strains, locus YLR058C, strain SHM2, stronger effect = lower value 1.01 | S. cerevisiae deletion strains, locus YLR102C, strain apc9, stronger effect = lower value 0.984 | S. cerevisiae deletion strains, locus YLR113W, strain HOG1, stronger effect = lower value 0.987 | S. cerevisiae deletion strains, locus YLR221C, strain rsa3, stronger effect = lower value 1 | S. cerevisiae deletion strains, locus YLR258W, strain gsy2, stronger effect = lower value 0.992 | S. cerevisiae deletion strains, locus YLR262C, strain YPT6 (second series), stronger effect = lower value 1.02 | S. cerevisiae deletion strains, locus YLR262C, strain YPT6, stronger effect = lower value 1.04 | S. cerevisiae deletion strains, locus YLR268W, strain sec22, stronger effect = lower value 0.981 | S. cerevisiae deletion strains, locus YLR320W, strain mms22, stronger effect = lower value 1 | S. cerevisiae deletion strains, locus YLR330W, strain CHS5, stronger effect = lower value 1.02 | S. cerevisiae deletion strains, locus YLR342W, strain FKS1 (second series), stronger effect = lower value 0.996 | S. cerevisiae deletion strains, locus YLR342W, strain FKS1, stronger effect = lower value 1 | S. cerevisiae deletion strains, locus YLR357W, strain rsc2, stronger effect = lower value 0.987 | S. cerevisiae deletion strains, locus YLR370C, strain arc18, stronger effect = lower value 1.02 | S. cerevisiae deletion strains, locus YLR371W, strain rom2, stronger effect = lower value 0.99 | S. cerevisiae deletion strains, locus YLR384C, strain iki3, stronger effect = lower value 0.998 | S. cerevisiae deletion strains, locus YLR418C, strain cdc73, stronger effect = lower value 0.982 | S. cerevisiae deletion strains, locus YML016C, strain PPZ1, stronger effect = lower value 1.02 | S. cerevisiae deletion strains, locus YML032C, strain rad52, stronger effect = lower value 0.985 | S. cerevisiae deletion strains, locus YML120C, strain ndi1, stronger effect = lower value 1.01 | S. cerevisiae deletion strains, locus YML124C, strain tub3, stronger effect = lower value 0.984 | S. cerevisiae deletion strains, locus YMR058W, strain fet3, stronger effect = lower value 1.01 | S. cerevisiae deletion strains, locus YMR078C, strain ctf18, stronger effect = lower value 1 | S. cerevisiae deletion strains, locus YMR125W, strain sto1, stronger effect = lower value 0.987 | S. cerevisiae deletion strains, locus YMR129W, stronger effect = lower value 1.01 | S. cerevisiae deletion strains, locus YMR205C, strain PFK2, stronger effect = lower value 0.967 | S. cerevisiae deletion strains, locus YMR223W, strain ubp8, stronger effect = lower value 0.983 | S. cerevisiae deletion strains, locus YMR231W, strain pep5, stronger effect = lower value 1.01 | S. cerevisiae deletion strains, locus YMR263W, strain SAP30, stronger effect = lower value 1.03 | S. cerevisiae deletion strains, locus YMR307W, strain GAS1, stronger effect = lower value 1.01 | S. cerevisiae deletion strains, locus YNL067W, strain RPL9B, stronger effect = lower value 1.02 | S. cerevisiae deletion strains, locus YNL071W, strain lat1, stronger effect = lower value 1.02 | S. cerevisiae deletion strains, locus YNL128W, strain TEP1, stronger effect = lower value 1.02 | S. cerevisiae deletion strains, locus YNL153C, strain GIM3, stronger effect = lower value 1.01 | S. cerevisiae deletion strains, locus YNL183C, strain NPR1, stronger effect = lower value 0.894 | S. cerevisiae deletion strains, locus YNL209W, strain ssb2, stronger effect = lower value 0.997 | S. cerevisiae deletion strains, locus YNL233W, strain BNI4, stronger effect = lower value 1.02 | S. cerevisiae deletion strains, locus YNL248C, strain rpa49, stronger effect = lower value 1.01 | S. cerevisiae deletion strains, locus YNL250W, strain rad50, stronger effect = lower value 0.982 | S. cerevisiae deletion strains, locus YNL271C, strain bni1, stronger effect = lower value 0.984 | S. cerevisiae deletion strains, locus YNL298W, strain CLA4, stronger effect = lower value 0.987 | S. cerevisiae deletion strains, locus YNL307C, strain MCK1, stronger effect = lower value 0.988 | S. cerevisiae deletion strains, locus YNL322C, strain KRE1 (second series), stronger effect = lower value 1 | S. cerevisiae deletion strains, locus YNL322C, strain KRE1, stronger effect = lower value 1.01 | S. cerevisiae deletion strains, locus YNR049C, strain mso1, stronger effect = lower value 1.01 | S. cerevisiae deletion strains, locus YNR052C, strain pop2, stronger effect = lower value 0.991 | S. cerevisiae deletion strains, locus YOL006C, strain TOP1, stronger effect = lower value 1.03 | S. cerevisiae deletion strains, locus YOL012C, strain htz1 0.942 | S. cerevisiae deletion strains, locus YOL147C, strain pex11, stronger effect = lower value 0.987 | S. cerevisiae deletion strains, locus YOR001W, strain rrp6, stronger effect = lower value 1.01 | S. cerevisiae deletion strains, locus YOR061W, strain CKA2, stronger effect = lower value 1.01 | S. cerevisiae deletion strains, locus YOR069W, strain VPS5, stronger effect = lower value 1.01 | S. cerevisiae deletion strains, locus YOR070C, strain gyp1, stronger effect = lower value 1.01 | S. cerevisiae deletion strains, locus YOR080W, strain dia2, stronger effect = lower value 0.988 | S. cerevisiae deletion strains, locus YOR083W, strain WHI5, stronger effect = lower value 1.01 | S. cerevisiae deletion strains, locus YOR106W, strain vam3, stronger effect = lower value 1.02 | S. cerevisiae deletion strains, locus YOR136W, strain idh2, stronger effect = lower value 0.99 | S. cerevisiae deletion strains, locus YOR144C, strain elg1, stronger effect = lower value 1 | S. cerevisiae deletion strains, locus YOR184W, strain ser1, stronger effect = lower value 0.979 | S. cerevisiae deletion strains, locus YOR231W, strain MKK1, stronger effect = lower value 0.982 | S. cerevisiae deletion strains, locus YOR265W, strain rbl2, stronger effect = lower value 1.01 | S. cerevisiae deletion strains, locus YOR270C, strain vph1, stronger effect = lower value 1.1 | S. cerevisiae deletion strains, locus YOR290C, strain snf2, stronger effect = lower value 0.975 | S. cerevisiae deletion strains, locus YOR316C, strain cot1, stronger effect = lower value 0.997 | S. cerevisiae deletion strains, locus YPL051W, strain arl3, stronger effect = lower value 1.01 | S. cerevisiae deletion strains, locus YPL055C, strain LGE1, stronger effect = lower value 1.02 | S. cerevisiae deletion strains, locus YPL078C, strain atp4, stronger effect = lower value 1.03 | S. cerevisiae deletion strains, locus YPL106C, strain sse1, stronger effect = lower value 0.975 | S. cerevisiae deletion strains, locus YPL240C, strain hsp82, stronger effect = lower value 1.01 | S. cerevisiae deletion strains, locus YPL241C, strain CIN2, stronger effect = lower value 1.01 | S. cerevisiae deletion strains, locus YPL256C, strain CLN2, stronger effect = lower value 1.01 | S. cerevisiae deletion strains, locus YPR119W, strain clb2, stronger effect = lower value 0.99 | S. cerevisiae deletion strains, locus YPR141C, strain kar3, stronger effect = lower value 0.995 | S. cerevisiae deletion strains, locus YPR163C, strain tif3, stronger effect = lower value 0.99 | S. cerevisiae deletion strains, locus YPR167C, strain met16, stronger effect = lower value 0.991 | S. cerevisiae deletion strains, strain wtn01, stronger effect = lower value 0.989 | S. cerevisiae strains, strain wild type, stronger effect = lower value 1

Source: PubChem BioAssay AID1159580 (chemical genetic matrix, 2015)
